Where “and” joins values, the source holds several entries; their conditions need not be identical. Equal values may be shown once. Compounds without any hit were thinned out: in the full panel of roughly 83,000, 20% have a hit.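 Treatment: one concentration, 48 hours, 96-well format. Scoring: percent growth, with anything below 10 considered active.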 Calls of active or inactive are those of the source.
How the values were obtained:
Assay in all cases: NCI-60 one-dose screen, 48 h (100 = growth as untreated, 0 = no growth, -100 = all killed)
Conditions in all cases: 10 µM unless noted
[1] = test system: NCI-H23 lung
[2] = test system: NCI-H226 lung
[3] = test system: NCI-H322M lung
[4] = test system: HOP-62 NSCLC
[5] = test system: NCI-H460 lung
[6] = test system: HOP-92 NSCLC
[7] = test system: NCI-H522 lung
[8] = test system: A549/ATCC NSCLC
[9] = test system: 786-0 renal
[10] = test system: COLO 205 colon
[11] = test system: DU-145 prostate
[12] = test system: K-562 leukemia
[13] = test system: MALME-3M melanoma
[14] = test system: MDA-MB-231 breast
[15] = test system: RXF 393 renal
[16] = test system: SF-268 CNS
[17] = test system: SF-295 CNS
[18] = test system: SF-539 CNS
[19] = test system: UACC-257 melanoma
[20] = test system: M14 melanoma

Measured: growth

O=C(c1ccc(Nc2nccc(NCCCNc3ccnc4cc(Cl)ccc34)n2)cc1)N1CCCCC1
inactive: [1] 32.4% | [2] 84.9% | [3] 57.6% | [4] 57.5% | [5] 11.3% | [6] 64.3% | [7] 38.2% | [8] 19.1% | [9] 32.9% | [10] 27.2% | [11] 39.1% | [12] 18.8% | [13] 17.2% | [14] 36.2% | [15] 61% | [16] 36.5% | [17] 37.2% | [18] 35.5% | [19] 36.7% | [20] 35%

COc1cc(/C=C(/c2ccccc2)[N+](=O)[O-])c(OC)c2c1OCO2
active: [1] -34.7% | [3] 3.33% | [4] -19.6% | [5] -16.1% | [6] -49.2% | [7] -62.8% | [8] 5.75% | [9] -98% | [10] -53.1% | [11] -87.4% | [12] 0.225% | [13] -49.6% | [14] -47.9% | [15] -79.8% | [18] -90.5%
inactive: [2] 24.8% | [16] 21.1% | [17] 28.8% | [19] 17.3% | [20] 11.9%

COc1nc2ccc(C)cc2cc1/C=[N+](\[O-])c1ccccc1
inactive: [1] 93.8% | [2] 73.6% | [3] 85.1% | [4] 81.7% | [5] 98.9% | [6] 72.5% | [7] 84.6% | [8] 92.4% | [9] 103% | [10] 96% | [11] 95.5% | [12] 33.6% | [13] 94% | [14] 78% | [15] 101% | [16] 86.2% | [17] 90.3% | [18] 89.8% | [19] 95.7% | [20] 86.8%

Cc1ccc(-c2nc3nc(-c4ccccc4)nc(N4CCCNCC4)c3o2)cc1
inactive: [1] 19.4% | [2] 88.9%
active: [3] -6.9% | [4] -27.1% | [5] -57.7% | [6] -33.5% | [7] -69.6% | [8] -66.5% | [9] -97.1% | [10] -86.9% | [11] -25.5% | [12] -76.4% | [13] -85.5% | [14] -86.9% | [15] -73.2% | [16] -26.3% | [17] -87.3% | [18] -88.5% | [19] 4.04% | [20] -93.9%

Clc1nccc2c(-c3csc(-c4c[nH]c5ccc(Br)cc45)n3)c[nH]c12
inactive: [1] 31.9% | [2] 33.6% | [3] 70.4% | [8] 15.1% | [11] 29% | [14] 14.4% | [16] 55.6% | [18] 15.3%
active: [4] 7.78% | [5] -5.23% | [6] 6.84% | [7] 1.55% | [9] -68.2% | [10] 7.99% | [12] 3.99% | [13] 8.43% | [15] -14.8% | [17] -10.3% | [19] -48.9% | [20] -34.3%

CCCO/N=C/c1ccccn1
inactive: [1] 105% and 96.6% | [2] 99.2% and 100% | [3] 112% | [4] 104% and 88.2% | [5] 105% and 109% | [6] 105% | [7] 94.8% and 87.3% | [8] 97.5% and 104% | [9] 107% and 101% | [10] 112% and 108% | [11] 102% and 111% | [12] 99.5% and 103% | [13] 110% and 105% | [14] 103% and 111% | [15] 112% and 122% | [16] 96.4% and 104% | [17] 131% and 95.3% | [18] 110% and 95% | [19] 102% and 96.8% | [20] 105% and 103%

O=C1/C(=C/c2ccc(F)c(F)c2)CN(C(=O)C(Cl)Cl)C/C1=C\c1ccc(F)c(F)c1
active: [1] -81.2% | [2] -17% | [3] -86% | [4] -57.7% | [5] -71.9% | [6] -62.6% | [7] -81.8% | [8] -52.1% | [9] -96% | [10] -85.8% | [11] -98.1% | [12] -19.4% | [13] -80.2% | [14] -73.7% | [15] -93.1% | [16] -39.4% | [17] -96.8% | [18] -98.9% | [19] -74.8% | [20] -90.1%

BrC1=C(Br)C(Br)(Br)C(Br)=C1Br
active: [7] -15.2%
inactive: [1] 93% | [2] 91.7% | [3] 107% | [4] 101% | [5] 102% | [6] 105% | [8] 95.2% | [9] 82.4% | [10] 69.6% | [11] 106% | [12] 32.9% | [13] 106% | [14] 73.7% | [15] 75.1% | [16] 97.8% | [17] 113% | [18] 82.2% | [19] 84.7% | [20] 65.2%

CN(C)CC1(C)Cc2ccsc2C1O (stereo not given)
inactive: [1] 106% and 109% | [2] 105% | [3] 119% | [4] 105% and 108% | [5] 112% and 108% | [6] 101% and 108% | [7] 94.5% and 94.3% | [8] 112% and 110% | [9] 97.2% and 94.9% | [10] 106% and 105% | [11] 116% and 97.1% | [12] 104% and 92.8% | [13] 98.8% | [14] 113% and 111% | [15] 108% and 109% | [16] 113% and 102% | [17] 121% and 115% | [18] 93.4% and 105% | [19] 108% and 110% | [20] 111% and 108%

Cn1cc(-c2csc(-c3cn(CCOC(N)=O)c4ccccc34)n2)c2cccnc21
inactive: [1] 81.2% | [2] 86.4% | [3] 90.8% | [4] 74.5% | [5] 82.4% | [6] 83.1% | [7] 24.2% | [8] 67.4% | [9] 87.4% | [10] 77.6% | [11] 103% | [12] 27.3% | [13] 66.4% | [14] 80.4% | [15] 91.4% | [16] 95.8% | [17] 86.2% | [18] 92.7% | [19] 88% | [20] 71.1%

CC1(C)C(N)=Nc2cc(OCCCCN3Cc4ccccc4C3)c(OCC3CC3)cc21
inactive: [1] 80.3% | [2] 79.6% | [3] 79.9% | [4] 85.6% | [5] 75.2% | [6] 103% | [7] 64.2% | [8] 79.5% | [9] 64.8% | [11] 88.8% | [12] 97.3% | [14] 59.2% | [15] 65.8% | [16] 74.7% | [17] 84.8% | [18] 80.8%
active: [10] -62.7% | [13] 2.01% | [19] 1.07% | [20] -53.1%

O=C(/C=C\c1ccc(Cl)c(Cl)c1)c1ccccc1
inactive: [1] 89.1% | [2] 88.2% and 92.3% | [3] 107% | [4] 100% and 91.4% | [5] 101% and 100% | [6] 70.7% | [7] 81% and 87.1% | [8] 86.7% and 93.1% | [9] 84.9% and 104% | [10] 99.9% and 121% | [11] 84.3% and 109% | [12] 32.7% and 95.9% | [13] 104% and 115% | [14] 108% and 99.7% | [15] 86.3% and 110% | [16] 98.4% and 103% | [17] 97.5% and 99.2% | [18] 111% and 110% | [19] 97.7% | [20] 97.2% and 115%

From PubChem BioAssay (NCI)
